Data from the supplement of paper PMC8728848.
About 410 targets per protein were measured; listed, in parts, are those with the strongest signals and a random draw of the rest.

Experiments:
Assay in all cases: glycan array binding signal (z-score within array); higher = stronger binding
Details in all cases: glycan notation: IUPAC condensed, linker removed
[1] = target: Fuc(a1-2)Gal
Procedure, shortened: (§1)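 The Consortium for Functional Glycomics database supplied 3228 glycan arrays, of which those lacking an available protein sequence were dropped. The binding signal, a within-array Z-score, was averaged across arrays of the same protein sequence and across linkers. Negative scores can be read as non-binding.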

[2] = target: Fuc(a1-2)Gal(b1-3)GlcNAc(b1-2)Man(a1-3)[Fuc(a1-2)Gal(b1-3)GlcNAc(b1-2)Man(a1-6)]Man(b1-4)GlcNAc(b1-4)GlcNAc
Procedure, shortened: as §1

[3] = target: Fuc(a1-2)Gal(b1-3)GlcNAc(b1-3)[Neu5Ac(a2-6)Gal(b1-4)GlcNAc(b1-6)]Gal(b1-4)Glc
Procedure, shortened: as §1

[4] = target: Fuc(a1-2)Gal(b1-4)Fuc(a1-3)]GlcNAc(b1-2)Man(a1-3)[Fuc(a1-2)Gal(b1-4)[Fuc(a1-3)]GlcNAc(b1-2)Man(a1-6)]Man(b1-4)GlcNAc(b1-4)GlcNAc
Procedure, shortened: as §1

[5] = target: Fuc(a1-2)Gal(b1-4)GlcNAc(b1-3)Gal(b1-4)GlcNAc(b1-2)Man(a1-3)[Fuc(a1-2)Gal(b1-4)GlcNAc(b1-3)Gal(b1-4)GlcNAc(b1-2)Man(a1-6)]Man(b1-4)GlcNAc(b1-4)GlcNAc
Procedure, shortened: as §1

[6] = target: Fuc(a1-2)Gal(b1-4)GlcNAc(b1-3)Gal(b1-4)GlcNAc(b1-3)Gal(b1-4)GlcNAc
Procedure, shortened: as §1

[7] = target: Fuc(a1-2)Gal(b1-4)GlcNAc(b1-6)GalNAc
Procedure, shortened: as §1

[8] = target: Fuc(a1-2)Gal(b1-4)[Fuc(a1-3)]GlcNAc
Procedure, shortened: as §1

[9] = target: Fuc(a1-2)Gal(b1-4)[Fuc(a1-3)]GlcNAc(b1-2)Man(a1-3)[Fuc(a1-2)Gal(b1-4)[Fuc(a1-3)]GlcNAc(b1-2)Man(a1-6)]Man(b1-4)GlcNAc(b1-4)[Fuc(a1-6)]GlcNAc
Procedure, shortened: as §1

[10] = target: Fuc(a1-2)Gal(b1-4)[Fuc(a1-3)]GlcNAc(b1-2)[Fuc(a1-2)Gal(b1-4)[Fuc(a1-3)]GlcNAc(b1-4)]Man(a1-3)[Fuc(a1-2)Gal(b1-4)[Fuc(a1-3)]GlcNAc(b1-2)Man(a1-6)]Man(b1-4)GlcNAc(b1-4)GlcNAc
Procedure, shortened: as §1

[11] = target: Fuc(a1-2)Gal(b1-4)[Fuc(a1-3)]GlcNAc(b1-3)Gal(b1-4)[Fuc(a1-3)]GlcNAc
Procedure, shortened: as §1

[12] = target: Fuc(a1-2)Gal(b1-4)[Fuc(a1-3)]GlcNAc(b1-3)Gal(b1-4)[Fuc(a1-3)]GlcNAc(b1-3)Gal(b1-4)[Fuc(a1-3)]GlcNAc
Procedure, shortened: as §1

[13] = target: Fuc(a1-2)[Gal(a1-3)]Gal
Procedure, shortened: as §1

[14] = target: Fuc(a1-2)[Gal(a1-3)]Gal(b1-3)GalNAc
Procedure, shortened: as §1

[15] = target: Fuc(a1-2)[Gal(a1-3)]Gal(b1-3)GlcNAc(b1-3)GalNAc
Procedure, shortened: as §1

[16] = target: Fuc(a1-2)[Gal(a1-4)]Gal(b1-4)GlcNAc
Procedure, shortened: as §1

[17] = target: Fuc(a1-2)[GalNAc(a1-3)]Gal(b1-3)GalNAc(a1-3)[Fuc(a1-2)]Gal(b1-4)GlcNAc
Procedure, shortened: as §1

[18] = target: Fuc(a1-2)[GalNAc(a1-3)]Gal(b1-4)GlcNAc(b1-2)Man
Procedure, shortened: as §1

[19] = target: Fuc(a1-2)[GalNAc(a1-3)]Gal(b1-4)GlcNAc(b1-2)Man(a1-3)[Fuc(a1-2)[GalNAc(a1-3)]Gal(b1-4)GlcNAc(b1-2)Man(a1-6)]Man(b1-4)GlcNAc(b1-4)[Fuc(a1-6)]GlcNAc
Procedure, shortened: as §1

[20] = target: Fuc(a1-2)[GalNAc(a1-3)]Gal(b1-4)GlcNAc(b1-3)Gal(b1-4)GlcNAc(b1-3)Gal(b1-4)GlcNAc
Procedure, shortened: as §1

[21] = target: Fuc(a1-2)[GalNAc(b1-3)]Gal
Procedure, shortened: as §1

[22] = target: Fuc(a1-3)[Gal3S(b1-4)]GlcNAc
Procedure, shortened: as §1

[23] = target: Gal(a1-3)Gal(b1-4)GlcNAc(b1-6)GalNAc
Procedure, shortened: as §1

[24] = target: Gal(b1-3)GlcNAc6S
Procedure, shortened: as §1

[25] = target: Gal(b1-4)GlcNAc(b1-2)Man(a1-3)[Gal(b1-4)GlcNAc(b1-2)Man(a1-6)][Gal(b1-4)GlcNAc(b1-4)]Man(b1-4)GlcNAc(b1-4)[Fuc(a1-6)]GlcNAc
Procedure, shortened: as §1

[26] = target: Gal(b1-4)GlcNAc(b1-2)[Gal(b1-4)GlcNAc(b1-6)]Man(a1-6)[Gal(b1-4)GlcNAc(b1-2)Man(a1-3)]Man(b1-4)GlcNAc(b1-4)[Fuc(a1-6)]GlcNAc
Procedure, shortened: as §1

[27] = target: Gal(b1-4)GlcNAc(b1-3)Gal(b1-4)GlcNAc(b1-3)Gal(b1-4)GlcNAc(b1-3)Gal(b1-4)GlcNAc(b1-3)Gal(b1-4)GlcNAc(b1-2)Man(a1-3)[Gal(b1-4)GlcNAc(b1-3)Gal(b1-4)GlcNAc(b1-3)Gal(b1-4)GlcNAc(b1-3)Gal(b1-4)GlcNAc(b1-3)Gal(b1-4)GlcNAc(b1-2)Man(a1-6)]Man(b1-4)GlcNAc(b1-4)GlcNAc
Procedure, shortened: as §1

[28] = target: Gal(b1-4)GlcNAc(b1-3)Gal(b1-4)GlcNAc(b1-3)[Gal(b1-4)GlcNAc(b1-3)Gal(b1-4)GlcNAc(b1-6)]GalNAc
Procedure, shortened: as §1

[29] = target: Gal6S(b1-4)Glc
Procedure, shortened: as §1

[30] = target: GalNAc(a1-3)GalNAc(b1-3)Gal(a1-4)Gal(b1-4)Glc
Procedure, shortened: as §1

B1: a L Fucosidase (Streptosporangium roseum), D2B1P1_STRRD (protein)
chain: MRRKLLLVPAVGLLVIGSIFATQPVASADTPPVYEPTVESLNSHPVPQWFNDDKFGIFIHWGAYSVPAWGPRGSYAEWYGNYMNAGGSATNAHHKATYGQDFNYDAFLQQWKAEKFDPADWVKLFKDAGAKYFVLTSKHHEGMALWDSKSSGRDSVDLGPGRDLAKELFDAARKDEAKLKAGFYYSLYEWYNPAYTGRPATNPYTGAEIPYTGAPGGGDYVKDYMLPQMRELIDGYDPDIIWCDGQWEKPASYWNTAGVIADYYNKALNSGKEVAVANRCKIQSGNLDSPELDFQTPEYTVKPDIDPVKWESSRGIAHSYGYNQNEPEEDHLTSDQLVDSLVDIVSKNGNLLLDIGPKADGTIPEIQRQRLLDIGAWLKANGEAIYGTTYWNRAEEKGGPDDVRYTAKDATLYATALKWPGEQLTLGADLPVDHSTRITMLGSGARLSWSRDEQGRVVVNTPQEAGKHAYVFKIETPGVRSLLRTSSSLAKEIAPGRTISGELTVTNPGKRHTPATKLSLTVPQGWTATLGAPRVRPLGPGESVKVPISVSAPEGVAPAPYTLGLYQRTGRMGTTTALPLTVNRPNLSLGKPATQKSTGYDAPASRAVDGNTGGDWSAGSTTHTAEPEKQAWWQVDLGASARLDSVDVWNRLDCCADRLKDFWVMASDQPFTTDDLDQARTAPGVTAVHVGEQAGSPSKVKLPEGTRGRYVRIQLASPSNPLSLAEVQVRGSMARPNLSLGKPATQKSTGYDAPASRAVDGNTGGDWSAGSTTHTAEPEKQAWWQVDLGASARLDSVDVWNRLDCCADRLKDFWVMASDQPFTTDDLDQARTAPGVTAVHVGEQAGSPSKVKLPEGTRGRYVRIQLASPSNPLSLAEVQVRLEHHHHHHS
glycan array binding signal (z-score) [1]: 4.93 | glycan array binding signal (z-score) [2]: 0.052 | glycan array binding signal (z-score) [3]: -0.56 | glycan array binding signal (z-score) [4]: 0.398 | glycan array binding signal (z-score) [5]: 9.35 | glycan array binding signal (z-score) [6]: 4.15 | glycan array binding signal (z-score) [7]: 4.78 | glycan array binding signal (z-score) [8]: 3.89 | glycan array binding signal (z-score) [9]: 3.58 | glycan array binding signal (z-score) [10]: 0.785 | glycan array binding signal (z-score) [11]: 9.04 | glycan array binding signal (z-score) [12]: 5.04 | glycan array binding signal (z-score) [13]: 3.18 | glycan array binding signal (z-score) [14]: -0.442 | glycan array binding signal (z-score) [15]: 0.499 | glycan array binding signal (z-score) [16]: 4.37 | glycan array binding signal (z-score) [17]: -0.325 | glycan array binding signal (z-score) [18]: 1.44 | glycan array binding signal (z-score) [19]: 0.363 | glycan array binding signal (z-score) [20]: 4.02 | glycan array binding signal (z-score) [21]: -0.567 | glycan array binding signal (z-score) [22]: 0.551 | glycan array binding signal (z-score) [23]: 0.325 | glycan array binding signal (z-score) [24]: -0.504 | glycan array binding signal (z-score) [25]: 1.72 | glycan array binding signal (z-score) [26]: -0.467 | glycan array binding signal (z-score) [27]: -0.491 | glycan array binding signal (z-score) [28]: -0.245 | glycan array binding signal (z-score) [29]: -0.356 | glycan array binding signal (z-score) [30]: -0.338
